Compound activity (PubChem BioAssay)
Shiga toxin inh = blocks Shiga toxin action in Vero cells | Vero cells, Shiga toxin protein synthesis inhibition reporter | inhibition, % at 38.7 µM | 290,000 tested, 9.2% active; in the data active means inhibition mostly above about 28%, no sharp cut-off; inactive means mostly below about 43%; further: 0% is about no effect
AMA1-RON2 inh = inhibitors of Plasmodium falciparum AMA1-RON2 interaction; 360,000 tested, 0.2% active; Potency, µM (doses to about 58.2 µM), for inactives: top-dose activity change, negative = inhibition, hits mostly inhibitors; AlphaScreen AMA1-biotinylated RON2 peptide binding; active means well fitted inhibition curve with a large enough effect; inconclusive means small, poorly fitted or top-dose-only effect; inactive means no such curve, though single readings can be large or run the other way;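 further: potency means the concentration at half of the fitted maximal effect; 0% = vehicle wells and -100% = peptide control; nearly all actives have a fitted effect of over 45% in size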
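AMA1 (3D7) with his tag at 25 nM final met compounds first, then biotinylated RON2 peptide at 25 nM; detection used donor plus acceptor beads, 10 µg/mL apiece, read by AlphaScreen after 30 min at room temperature.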
Cycloheximide cs = affects cycloheximide protein synthesis inhibition readout, counter-screen; 300,000 tested, 12% active; max response, %; cell reporter, cycloheximide protein synthesis inhibition counterscreen; in the data active means max response mostly above about 13%, no sharp cut-off; inactive means mostly below about 14%; further: read at 38.3 µM for the half of the compounds with a filed dose; 0% is about no effect
Lassa entry inh = blocks Lassa virus binding to or entry into cells | 300,000 tested, 1.2% active | Lassa virus pseudotype entry inhibition, cell reporter | Potency, µM (highest dose often 37.9 µM), for the others: at the top dose activity change, negative = inhibition, usual class: inhibitors; calls by dose curve; tested in HEK293 cells; further: potency means the concentration at half of the fitted maximal effect; on the % scale 0 is the no-effect control and ±100 the full control effect; nearly all actives have a fitted effect of over 50% in size
MARV entry inh = Marburg virus entry inhibition | Marburg virus pseudotyped entry inhibition, cell reporter | Potency, µM (doses to about 37.8 µM), for the others: at the highest dose activity change, negative = inhibition, most hits filed as inhibitors | 300,000 tested, 1.8% active | AID 540276; calls by dose curve; tested in HEK293 cells; further: potency means the concentration at half of the fitted maximal effect; on the % scale 0 is the no-effect control and ±100 the full control effect
The depositor's hits bear a star; i = inactive; ? = inconclusive; / = no result given; + = active, no number; [ ] = remark or other dose. The entries come from a sample that favours hits as a whole.

SMILES	Shiga toxin inh	AMA1-RON2 inh	Cycloheximide cs	Lassa entry inh	MARV entry inh
Cc1cc(C)c(-n2nnnc2SCC(=O)c2cccs2)c(C)c1	39.3*	-27.8%	23.9*	?	-23.0%[46.1 µM]
CCNC(=O)/C(C#N)=C/c1c(N2CCN(c3ccccc3)CC2)nc2ccccn2c1=O	44.1*	-8.2%	28.8*	/	/
CCOC(=O)Nc1ccc([N+](=O)[O-])cc1OC	/	-12.3%	/	0.4%	10.1%
O=[N+]([O-])c1cccc(-c2ccc(/C=N/NC(=S)NCc3ccco3)o2)c1	26.4	76.4%	5.5	-27.1%	?
COc1ccc(Nc2nc(=O)c3cc([N+](=O)[O-])ccc3s2)cc1	-4.2	-11.6%	3.6	/	/
Cc1ccc(-c2noc(C3CCCN(C(=O)c4ccccc4Br)C3)n2)cc1 (stereo not given)	53.4*	-2.6%	27.1*	/	/
COc1ccc2c(c1)C(=O)O[C@@H](c1ccccc1)C[C@@H](O)C(=O)CC2	/	1.5%	/	/	/
CCCOC(=O)c1ccc(NC(=O)C(CC)CC)cc1	70.2*	1.2%[11.6 µM]	40.5*	8.3%	?
Cc1nc(Nc2ccccc2)sc1C(=O)Nc1ccccc1	58.6*	-3.3%	39.3*	?	?
O=C(O)c1cccc(-c2ccc(/C=N/Nc3nn[nH]n3)o2)c1	9.8	0.0%	9.5	12.2%	7.1%[46.1 µM]
Cc1cc(NC(=O)c2ccc3[nH]c(C)c(C)c3c2)ccn1	51.7*	-13.2%	33.9	-28.0%[46.1 µM]	-17.3%[46.1 µM]
CC(C)(C)c1ccc(C(=O)Nc2ccc([N+](=O)[O-])cn2)cc1	76.1*	-9.8%	58.1*	?	3.1%
COc1ccc(-c2noc(C3CCCN(C(=O)c4ccccc4OC)C3)n2)cc1OC (stereo not given)	28.7	-5.3%	23.0*	-2.2%	?
Nc1nnnn1/N=C/C(Br)=C/c1ccccc1	176.3*	3.1%	68.4*	?	5.01µM*
Cc1ccc(S(=O)(=O)N(CC(=O)N/N=C/c2ccco2)c2cc(Cl)cc(Cl)c2)cc1	-6.2	40.6%	-1.1	?	15.8µM*
CC(C)(C)OC(=O)N1CCC(NC(=O)c2[nH]c(C(F)(F)F)nc2-c2ccccc2)CC1	/	-27.8%	/	/	/
CCCc1nnc(NC(=O)c2cc3ccccc3oc2=O)s1	9.8	-5.8%	-0.7	13.1%	12.2%
O=S(=O)(NCCNc1ncc(C(F)(F)F)cc1Cl)C(F)(F)F	57.0*	5.3%	27.4	-3.6%	?
CCC1CCCCN1C(=O)CCNC(=O)Cn1cnc2ccccc2c1=O (stereo not given)	-0.6	-4.0%	-1.4	?	-12.2%[46.1 µM]
COC(=O)c1[nH]c2cc(C)ccc2c1NC(=O)CN1CCCc2ccccc21	i	2.3%	47.7*	-5.8%	?
CCc1ccc(CN(Cc2ccco2)c2cnc(S(C)(=O)=O)nc2C(=O)Nc2cccc(C)c2)cc1	/	/	/	-7.2%[46.1 µM]	-28.1%[46.1 µM]
COC(=O)/C(=C\c1ccc(O)cc1)c1nc2ccccc2[nH]1	60.3*	15.4%	35.3*	/	/
CCN(CC)S(=O)(=O)c1ccc(Oc2ccccc2OC)cc1	16.7	25.2%	-3.5	/	/
CN(c1ccc(O)cc1)c1nc(-c2ccccc2)cs1	+	-21.2%	62.5*	?	?
O=C(NC1CCCCCC1)c1ccc[nH]c1=S	41.0	94.8%	14.4	-15.4%	18.8%
SMILES	Shiga toxin inh	AMA1-RON2 inh	Cycloheximide cs	Lassa entry inh	MARV entry inh
CN(/N=C/c1ccccc1O)C(=S)c1ccccc1	77.0	60.1%	24.7*	17.5%	?
O=C(Nc1ccnc(-c2ccncc2)n1)c1ccccc1Cl	-8.6	-3.6%	-3.1	/	/
O=C(Nc1ccc2ccccc2c1)c1ccccc1O	36.1*	5.9%	23.5*	?	2.51µM*
O=C(/C=C1\SC(=O)N(CC(=O)Nc2ccc(Cl)cc2)C1=O)Nc1ccc(F)cc1	-1.3	2.3%	0.2	22.9%	-22.2%
Cc1ccc(OCc2nc(-c3ccc(C(=O)NCCc4ccc(Cl)cc4)cc3)oc2C)cc1	/	/	/	-4.5%[46.1 µM]	/
COc1ccc(CN=C(C#N)C2=C(O)c3ccccc3C2=O)cc1	13.9	11.4%	11.8	/	/
COc1ccc(-c2nc(C=O)cs2)cc1	39.2*	-0.3%	13.2*	?	21.9%[46.1 µM]
Cc1ccc(S(=O)(=O)Nc2ccc(C(=O)N3CCOCC3)cc2)cc1	-1.4	-1.4%	-6.4	-6.6%	?
CCOc1ccc(-c2nnc(SCC(=O)N3CCOCC3)o2)cc1	69.3*	-1.5%	24.3*	29.5%	?
COc1ccccc1C(=O)N=c1sc2c(C)ccc(OC)c2n1C	107.0*	-3.8%	39.9*	-21.5%[46.1 µM]	?
O=C(Nc1ccc(Br)cc1)Nc1ccccc1Cl	103.0*	4.3%	68.3*	/	/
